Common to all, as to assay: DAPPL (digital affinity profiling via proximity ligation, sequencing); 10 mM Tris-HCl pH 7.5, 50 mM NaCl, 1 mM DTT, 4% glycerol, room temperature, 30 min; GST-TFs on glutathione beads, 16-mer random dsDNA library, 0.1% formaldehyde crosslink after washing; high values mean tight binding
Common to all, as to settings: protein: recombinant; tags: N-terminal GST; dsDNA, one strand shown

For one experiment, the target named is T1, FLI1 (Homo sapiens, UniProt Q01543 1-452).
T1 sequence: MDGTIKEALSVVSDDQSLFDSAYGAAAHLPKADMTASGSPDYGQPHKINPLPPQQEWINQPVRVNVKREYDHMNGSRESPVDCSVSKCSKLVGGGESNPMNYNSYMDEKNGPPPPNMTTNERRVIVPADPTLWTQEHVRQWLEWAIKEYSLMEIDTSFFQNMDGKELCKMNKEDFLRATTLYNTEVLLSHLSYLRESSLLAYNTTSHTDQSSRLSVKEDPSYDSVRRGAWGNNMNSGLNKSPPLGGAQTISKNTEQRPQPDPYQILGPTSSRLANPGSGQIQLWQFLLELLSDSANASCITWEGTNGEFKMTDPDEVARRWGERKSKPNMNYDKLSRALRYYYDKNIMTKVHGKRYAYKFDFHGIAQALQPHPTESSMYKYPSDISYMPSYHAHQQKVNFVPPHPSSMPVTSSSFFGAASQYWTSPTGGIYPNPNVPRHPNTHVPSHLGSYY
The method, boiled down:
(§1)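 Sequencing on an Illumina NextSeq500 followed washing, crosslinking with 0.1% formaldehyde, proximity ligation (BsaI/T4 ligase, 1 h, 37 °C) and PCR amplification of pools that had been incubated for 30 min at room temperature with 200 nmole of a random double-stranded 16-mer DNA library in Tris/NaCl/DTT/glycerol buffer. Each pool held DNA-barcoded human transcription factors, expressed in yeast as GST fusions and captured on glutathione beads, plus a tag-only sample. Binding signal is a hexamer's read frequency for a factor divided by its frequency in the tag-only sample.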

The target of a further experiment is T2, ELK1 (Homo sapiens, UniProt P19419 1-428).
T2 sequence: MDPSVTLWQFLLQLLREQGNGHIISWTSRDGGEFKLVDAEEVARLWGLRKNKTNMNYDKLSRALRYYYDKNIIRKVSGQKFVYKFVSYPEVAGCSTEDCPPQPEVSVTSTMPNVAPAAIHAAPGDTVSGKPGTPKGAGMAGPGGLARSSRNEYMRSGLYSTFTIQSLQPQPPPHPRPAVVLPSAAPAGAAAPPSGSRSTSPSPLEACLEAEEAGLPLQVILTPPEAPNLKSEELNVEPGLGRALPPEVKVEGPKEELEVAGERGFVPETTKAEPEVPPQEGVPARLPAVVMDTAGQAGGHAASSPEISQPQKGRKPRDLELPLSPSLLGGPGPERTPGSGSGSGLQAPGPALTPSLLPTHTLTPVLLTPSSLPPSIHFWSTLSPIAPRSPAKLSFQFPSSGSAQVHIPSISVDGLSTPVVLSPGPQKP
The method, boiled down:
as §1

In another experiment the target is T3, GABPA (Homo sapiens, UniProt Q06546 1-454).
T3 sequence: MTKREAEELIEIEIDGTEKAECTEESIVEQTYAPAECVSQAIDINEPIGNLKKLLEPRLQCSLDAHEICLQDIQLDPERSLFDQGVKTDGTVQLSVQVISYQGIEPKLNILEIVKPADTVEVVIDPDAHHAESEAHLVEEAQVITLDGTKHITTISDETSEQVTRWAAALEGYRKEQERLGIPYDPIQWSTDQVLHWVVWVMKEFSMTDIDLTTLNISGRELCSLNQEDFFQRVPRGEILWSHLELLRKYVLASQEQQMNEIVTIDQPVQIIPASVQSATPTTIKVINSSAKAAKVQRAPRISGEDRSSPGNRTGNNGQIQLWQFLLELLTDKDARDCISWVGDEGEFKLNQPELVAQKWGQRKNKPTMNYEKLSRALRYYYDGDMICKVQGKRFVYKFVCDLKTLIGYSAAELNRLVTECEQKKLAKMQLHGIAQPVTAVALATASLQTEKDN
The method, boiled down: as §1

The target of a further experiment is T4, ERG (Homo sapiens, UniProt P11308 1-479).
T4 sequence: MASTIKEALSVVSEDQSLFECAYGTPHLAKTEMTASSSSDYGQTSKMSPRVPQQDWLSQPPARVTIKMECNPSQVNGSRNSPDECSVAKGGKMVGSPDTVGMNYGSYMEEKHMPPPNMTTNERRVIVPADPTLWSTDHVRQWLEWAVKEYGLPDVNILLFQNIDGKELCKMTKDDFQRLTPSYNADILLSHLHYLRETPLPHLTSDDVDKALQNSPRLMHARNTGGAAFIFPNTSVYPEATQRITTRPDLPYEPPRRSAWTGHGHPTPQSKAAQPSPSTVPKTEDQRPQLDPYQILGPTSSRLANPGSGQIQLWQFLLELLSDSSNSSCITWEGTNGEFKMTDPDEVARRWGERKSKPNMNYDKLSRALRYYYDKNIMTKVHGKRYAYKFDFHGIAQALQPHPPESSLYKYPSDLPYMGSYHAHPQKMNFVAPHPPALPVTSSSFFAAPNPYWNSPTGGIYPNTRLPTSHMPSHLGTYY
The essentials: as §1

Another experiment concerns the target ELF1 (Homo sapiens, UniProt P32519 1-619). The essentials: as §1
A further experiment deals with T5, EHF (Homo sapiens, UniProt Q9NZC4 1-300).
T5 sequence: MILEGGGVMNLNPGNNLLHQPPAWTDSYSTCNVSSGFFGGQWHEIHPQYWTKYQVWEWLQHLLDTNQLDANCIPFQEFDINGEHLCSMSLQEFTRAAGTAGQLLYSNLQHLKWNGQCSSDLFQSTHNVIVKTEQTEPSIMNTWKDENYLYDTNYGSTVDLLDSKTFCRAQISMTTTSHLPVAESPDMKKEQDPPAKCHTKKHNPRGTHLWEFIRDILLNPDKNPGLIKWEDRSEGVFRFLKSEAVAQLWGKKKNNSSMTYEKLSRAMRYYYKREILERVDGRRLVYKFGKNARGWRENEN
The essentials:
as §1

The next experiment concerns the target SPI1 (Homo sapiens, UniProt P17947 1-270). The method, boiled down: as §1
In a further experiment the target is SPIB (Homo sapiens, UniProt Q01892 1-262). The essentials:
as §1

The target in a further experiment is T6, FEV (Homo sapiens, UniProt Q99581 1-238).
T6 sequence: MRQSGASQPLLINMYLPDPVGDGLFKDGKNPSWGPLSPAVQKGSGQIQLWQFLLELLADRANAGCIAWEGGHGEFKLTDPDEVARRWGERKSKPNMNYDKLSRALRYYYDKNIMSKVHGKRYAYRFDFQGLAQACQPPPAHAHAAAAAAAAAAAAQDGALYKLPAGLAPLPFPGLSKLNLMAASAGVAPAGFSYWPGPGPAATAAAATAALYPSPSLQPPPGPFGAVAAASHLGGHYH
The essentials: as §1

The target of the next experiment is ETV5 (Homo sapiens, UniProt P41161 1-510). The method, boiled down:
as §1

The next experiment concerns the target T7, SPIC (Homo sapiens, UniProt Q8N5J4 1-248).
T7 sequence: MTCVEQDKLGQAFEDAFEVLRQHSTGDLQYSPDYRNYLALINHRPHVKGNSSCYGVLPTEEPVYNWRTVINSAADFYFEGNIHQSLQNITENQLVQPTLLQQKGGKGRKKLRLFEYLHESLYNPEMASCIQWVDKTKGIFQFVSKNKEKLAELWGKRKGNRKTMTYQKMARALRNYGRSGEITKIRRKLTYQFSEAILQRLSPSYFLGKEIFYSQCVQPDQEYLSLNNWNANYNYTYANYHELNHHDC
The essentials:
as §1

The target of another experiment is ELF4 (Homo sapiens, UniProt Q99607 1-663). The essentials: as §1
ELF4, sequence (Q99607 whole entry): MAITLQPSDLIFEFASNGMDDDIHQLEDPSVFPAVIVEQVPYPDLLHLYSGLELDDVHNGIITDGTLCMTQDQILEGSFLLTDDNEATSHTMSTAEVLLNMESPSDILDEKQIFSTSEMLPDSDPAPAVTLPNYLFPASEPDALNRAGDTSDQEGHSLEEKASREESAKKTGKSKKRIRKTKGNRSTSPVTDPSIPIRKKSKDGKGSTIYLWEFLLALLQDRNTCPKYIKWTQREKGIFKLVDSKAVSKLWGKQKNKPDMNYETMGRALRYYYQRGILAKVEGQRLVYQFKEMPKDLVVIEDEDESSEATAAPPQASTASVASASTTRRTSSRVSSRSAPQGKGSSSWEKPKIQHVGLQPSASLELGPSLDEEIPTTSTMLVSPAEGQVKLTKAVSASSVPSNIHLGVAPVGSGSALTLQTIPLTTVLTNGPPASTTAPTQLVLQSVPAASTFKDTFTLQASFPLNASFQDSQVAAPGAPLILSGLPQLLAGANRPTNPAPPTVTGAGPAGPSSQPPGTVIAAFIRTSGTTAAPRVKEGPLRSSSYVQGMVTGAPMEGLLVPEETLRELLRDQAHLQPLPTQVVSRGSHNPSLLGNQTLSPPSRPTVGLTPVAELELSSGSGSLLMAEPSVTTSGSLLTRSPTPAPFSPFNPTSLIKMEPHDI
The target in a further experiment is T8, ELK4 (Homo sapiens, UniProt P28324-2 1-405).
T8 sequence: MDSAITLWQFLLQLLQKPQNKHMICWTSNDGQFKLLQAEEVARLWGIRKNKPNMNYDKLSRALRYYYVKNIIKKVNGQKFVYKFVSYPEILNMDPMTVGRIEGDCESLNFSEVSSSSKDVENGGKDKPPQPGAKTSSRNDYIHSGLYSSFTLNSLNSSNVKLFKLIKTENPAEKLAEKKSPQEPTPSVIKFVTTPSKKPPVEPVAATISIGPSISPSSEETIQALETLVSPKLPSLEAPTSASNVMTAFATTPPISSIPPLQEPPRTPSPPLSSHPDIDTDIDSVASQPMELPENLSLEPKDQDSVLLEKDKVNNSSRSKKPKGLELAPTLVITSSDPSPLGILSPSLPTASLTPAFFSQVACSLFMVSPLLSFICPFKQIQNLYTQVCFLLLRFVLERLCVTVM
The method, boiled down:
as §1

The next experiment concerns the target T9, ETV2 (Homo sapiens, UniProt O00321 1-342).
T9 sequence: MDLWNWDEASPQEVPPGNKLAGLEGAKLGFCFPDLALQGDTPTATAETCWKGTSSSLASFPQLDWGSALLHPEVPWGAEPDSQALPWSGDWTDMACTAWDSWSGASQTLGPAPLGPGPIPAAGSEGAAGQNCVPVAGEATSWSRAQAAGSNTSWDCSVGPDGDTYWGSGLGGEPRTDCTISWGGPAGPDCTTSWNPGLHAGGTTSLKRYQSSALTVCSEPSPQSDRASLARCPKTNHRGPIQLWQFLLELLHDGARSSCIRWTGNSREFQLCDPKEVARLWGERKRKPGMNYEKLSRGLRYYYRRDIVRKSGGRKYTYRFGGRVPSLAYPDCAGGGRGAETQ
The method, boiled down: as §1

The target in a further experiment is T10, ELF3 (Homo sapiens, UniProt P78545 1-371).
T10 sequence: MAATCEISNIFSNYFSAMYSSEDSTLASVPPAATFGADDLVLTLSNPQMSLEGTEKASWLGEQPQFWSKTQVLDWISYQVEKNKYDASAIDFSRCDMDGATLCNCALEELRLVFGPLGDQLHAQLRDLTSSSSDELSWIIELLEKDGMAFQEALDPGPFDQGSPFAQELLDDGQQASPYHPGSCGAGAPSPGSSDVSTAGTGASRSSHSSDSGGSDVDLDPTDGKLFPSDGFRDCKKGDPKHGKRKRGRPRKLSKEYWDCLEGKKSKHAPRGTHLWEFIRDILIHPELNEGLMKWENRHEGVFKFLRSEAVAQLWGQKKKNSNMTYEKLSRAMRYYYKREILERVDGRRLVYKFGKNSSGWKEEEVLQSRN
The essentials: as §1

The target in a further experiment is ETV1 (Homo sapiens, UniProt P50549 1-477). The method, boiled down:
as §1

The source of these data is article PMC7862700, “An all-to-all approach to the identification of sequence-specific readers for epigenetic DNA modifications on cytosine”.

ETV5, sequence (P41161 whole entry): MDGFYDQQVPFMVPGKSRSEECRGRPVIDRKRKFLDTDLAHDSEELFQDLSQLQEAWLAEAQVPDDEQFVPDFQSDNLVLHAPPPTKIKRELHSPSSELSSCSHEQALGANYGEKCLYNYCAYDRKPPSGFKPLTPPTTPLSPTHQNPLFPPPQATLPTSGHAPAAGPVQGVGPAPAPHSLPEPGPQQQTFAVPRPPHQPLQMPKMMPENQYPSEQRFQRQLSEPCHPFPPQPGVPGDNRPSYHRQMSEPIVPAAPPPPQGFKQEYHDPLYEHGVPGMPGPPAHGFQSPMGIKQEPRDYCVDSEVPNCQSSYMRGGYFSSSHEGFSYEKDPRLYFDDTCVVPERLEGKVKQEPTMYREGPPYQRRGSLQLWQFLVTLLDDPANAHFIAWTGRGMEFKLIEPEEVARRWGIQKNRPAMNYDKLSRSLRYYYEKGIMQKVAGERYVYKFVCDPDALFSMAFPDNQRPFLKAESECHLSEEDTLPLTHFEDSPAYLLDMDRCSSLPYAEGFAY
SPIB, sequence (Q01892 whole entry): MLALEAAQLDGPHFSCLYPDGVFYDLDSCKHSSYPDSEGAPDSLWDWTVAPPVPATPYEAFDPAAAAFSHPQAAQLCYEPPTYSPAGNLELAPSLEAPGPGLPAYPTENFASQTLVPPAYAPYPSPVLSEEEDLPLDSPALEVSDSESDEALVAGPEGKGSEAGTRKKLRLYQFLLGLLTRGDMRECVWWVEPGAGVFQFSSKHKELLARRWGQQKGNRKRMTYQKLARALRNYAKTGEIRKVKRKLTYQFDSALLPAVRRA
ETV1, sequence (P50549 whole entry): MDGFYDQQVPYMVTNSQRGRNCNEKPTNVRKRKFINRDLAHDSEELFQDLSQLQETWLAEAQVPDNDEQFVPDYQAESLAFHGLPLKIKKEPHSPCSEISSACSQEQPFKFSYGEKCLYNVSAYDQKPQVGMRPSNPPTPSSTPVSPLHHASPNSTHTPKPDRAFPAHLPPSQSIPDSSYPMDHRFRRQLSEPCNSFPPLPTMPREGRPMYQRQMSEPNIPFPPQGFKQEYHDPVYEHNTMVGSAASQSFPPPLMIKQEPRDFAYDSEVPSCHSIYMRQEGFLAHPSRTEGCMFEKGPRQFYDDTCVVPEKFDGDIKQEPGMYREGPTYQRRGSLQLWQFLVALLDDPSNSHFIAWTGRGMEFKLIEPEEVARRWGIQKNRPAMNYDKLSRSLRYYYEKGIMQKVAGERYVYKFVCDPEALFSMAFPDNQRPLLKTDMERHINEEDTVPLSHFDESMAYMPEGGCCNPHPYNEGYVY
ELF1, sequence (P32519 whole entry): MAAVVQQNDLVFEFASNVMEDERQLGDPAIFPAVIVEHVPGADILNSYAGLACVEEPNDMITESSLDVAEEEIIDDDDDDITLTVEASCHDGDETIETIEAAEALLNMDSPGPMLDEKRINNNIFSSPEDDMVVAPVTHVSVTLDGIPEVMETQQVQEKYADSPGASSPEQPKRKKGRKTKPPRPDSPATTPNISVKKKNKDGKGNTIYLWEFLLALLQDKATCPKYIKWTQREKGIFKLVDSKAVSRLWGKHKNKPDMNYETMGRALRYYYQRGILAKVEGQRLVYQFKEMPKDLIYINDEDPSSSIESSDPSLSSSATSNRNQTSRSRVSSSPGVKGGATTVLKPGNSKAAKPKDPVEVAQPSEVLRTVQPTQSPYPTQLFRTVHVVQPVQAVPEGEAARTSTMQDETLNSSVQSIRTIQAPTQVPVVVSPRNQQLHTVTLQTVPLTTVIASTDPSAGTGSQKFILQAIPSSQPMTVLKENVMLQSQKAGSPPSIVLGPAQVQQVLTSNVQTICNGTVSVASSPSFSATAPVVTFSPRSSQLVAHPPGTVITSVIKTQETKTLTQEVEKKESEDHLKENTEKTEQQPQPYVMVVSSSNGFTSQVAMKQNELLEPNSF

Turning to CAACAC, the binding signal is 1.13 fold enrichment (6-mer frequency, TF over GST control) with FLI1; 1.23 fold enrichment (6-mer frequency, TF over GST control) with ELK1; 1.19 fold enrichment (6-mer frequency, TF over GST control) in the experiment with GABPA; 1.1 fold enrichment (6-mer frequency, TF over GST control) with ERG; 1.13 fold enrichment (6-mer frequency, TF over GST control) with ELF1; 1.09 fold enrichment (6-mer frequency, TF over GST control) in the experiment with EHF. The binding signal with SPI1 is 1.06 fold enrichment (6-mer frequency, TF over GST control); in the experiment with SPIB, 1.06 fold enrichment (6-mer frequency, TF over GST control); with FEV, 1.11 fold enrichment (6-mer frequency, TF over GST control); in the experiment with ETV5, 1.07 fold enrichment (6-mer frequency, TF over GST control); with SPIC, 1.08 fold enrichment (6-mer frequency, TF over GST control); in the experiment with ELF4 it was 1.14 fold enrichment (6-mer frequency, TF over GST control). In addition, the binding signal is 1.2 fold enrichment (6-mer frequency, TF over GST control) with ELK4; 1.08 fold enrichment (6-mer frequency, TF over GST control) with ETV2; 1.09 fold enrichment (6-mer frequency, TF over GST control) in the experiment with ELF3; 1.11 fold enrichment (6-mer frequency, TF over GST control) with ETV1.
For CCGCGT, the binding signal with FLI1 is 1.29 fold enrichment (6-mer frequency, TF over GST control); in the experiment with ELK1, 1.11 fold enrichment (6-mer frequency, TF over GST control); in the experiment with GABPA, 1.06 fold enrichment (6-mer frequency, TF over GST control); with ERG it was 1.13 fold enrichment (6-mer frequency, TF over GST control); with ELF1, 1.1 fold enrichment (6-mer frequency, TF over GST control); with EHF, 1.18 fold enrichment (6-mer frequency, TF over GST control). Further, the binding signal is 1.12 fold enrichment (6-mer frequency, TF over GST control) in the experiment with SPI1; 1.16 fold enrichment (6-mer frequency, TF over GST control) with SPIB; 1.13 fold enrichment (6-mer frequency, TF over GST control) with FEV; 1.12 fold enrichment (6-mer frequency, TF over GST control) with ETV5; 1.12 fold enrichment (6-mer frequency, TF over GST control) in the experiment with SPIC; 1.18 fold enrichment (6-mer frequency, TF over GST control) with ELF4. Also, the binding signal with ELK4 was 1.24 fold enrichment (6-mer frequency, TF over GST control); in the experiment with ETV2 it was 1.4 fold enrichment (6-mer frequency, TF over GST control); in the experiment with ELF3 it was 1.16 fold enrichment (6-mer frequency, TF over GST control); in the experiment with ETV1, 1.13 fold enrichment (6-mer frequency, TF over GST control).
